This is an account of results in PubChem BioAssay (EPA / NIEHS).

Records with an inconclusive call do not appear. Activity calls are given as the source filed them. Rule for the calls, unless noted: active = hit-call score of the fitted dose curve at least 0.9, where 1 is the maximum; inconclusive = response in the unintended direction; inactive = score below 0.9.

Test [1] is described as follows: TOX21_p53_BLA_p2_viability: Viability Assessment in the Tox21 HCT-116 p53 Agonism Beta-lactamase Assay, Phase 2 (AID 2283591).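 Note: compound exposure lasted 16 h at 37 °C; actives lower the ATP signal meaning cytotoxicity.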 An outline of the steps:
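HCT116 p53-bla cells, 4000/well, dosed after 5 h plating (217-fold dilution of DMSO stocks) and incubated 16 h at 37C. Viability taken as cellular ATP by CellTiter-Glo luminescence after 30 min RT; signal loss marks cytotoxicity.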

Test [2] addresses Cellular tumor antigen p53 (Homo sapiens) (UniProt P04637). Put plainly: TOX21_p53_BLA_p2_ratio: Tox21 HCT-116 p53 Agonism Beta-lactamase Assay, Ratio, Phase 2 (AID 2283592). An outline of the steps:
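HCT-116 cells with p53-responsive beta-lactamase reporter, 4000 cells/well, preincubated 5 h, then compound in DMSO (217-fold dilution) for 16 h at 37C. CCF4-AM substrate 2 h at room temperature; 460/530 nm emission ratio fitted upward versus DMSO.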

Test [3] is described as follows: TOX21_p53_BLA_p3_viability: Viability Assessment in the Tox21 HCT-116 p53 Agonism Beta-lactamase Assay, Phase 3 (AID 2283593).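 Note: cells exposed to compound for 16 h before reading.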 An outline of the steps: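 HCT116 cells, 4000/well, dosed 5 h after plating by pin transfer (217-fold dilution from DMSO stock) and incubated 16 h at 37C, 5% CO2. Viability read as ATP luminescence with CellTiter-Glo after 30 min at room temperature.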

The target of test [4] is Cellular tumor antigen p53 (Homo sapiens) (UniProt P04637). Kind of test: TOX21_p53_BLA_p3_ratio: Tox21 HCT-116 p53 Agonism Beta-lactamase Assay, Ratio, Phase 3 (AID 2283596). Summed up:
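HCT116 p53-bla cells (4000/well) given compound in DMSO (217-fold dilution) after 5 h, incubated 16 h at 37C. CCF4-AM substrate 2 h at room temperature; 460/530 nm emission ratio, gain fitted against DMSO.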

A short description of test [5]: TOX21_p53_BLA_p4_viability: Viability Assessment in the Tox21 HCT-116 p53 Agonism Beta-lactamase Assay, Phase 4 (AID 2283597).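 Note: hits lower the luminescence signal meaning cytotoxicity.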 Summed up:
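HCT-116 p53-bla cells, 4000/well, dosed after 5 h attachment and incubated 16 h at 37 °C, 5% CO2. Viability from CellTiter-Glo ATP luminescence after 30 min at room temperature, taken after the beta-lactamase read; loss of signal indicates cytotoxicity.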

The target in test [6] is Cellular tumor antigen p53 (Homo sapiens) (UniProt P04637). Kind of test: TOX21_p53_BLA_p5_ratio: Tox21 HCT-116 p53 Agonism Beta-lactamase Assay, Ratio, Phase 5 (AID 2283599). Summed up:
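HCT-116 p53-bla cells (4000/well) plated 5 h, dosed with compound (217-fold DMSO dilution) for 16 h at 37 C; CCF4-AM substrate 2 h at room temperature. Activity is the 460/530 nm emission ratio (405 nm excitation), fitted in gain-of-signal direction versus DMSO.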

Test [7] in a line: TOX21_p53_BLA_p5_viability: Viability Assessment in the Tox21 HCT-116 p53 Agonism Beta-lactamase Assay, Phase 5 (AID 2283600). An outline of the steps:
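HCT-116 p53 beta-lactamase reporter cells, 4000/well, were exposed to compound (pin transfer, 217-fold dilution) for 16 hours at 37C. Cellular ATP was read by CellTiter-Glo luminescence after 30 min at room temperature.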

Test [8] concerns the target Cellular tumor antigen p53 (Homo sapiens) (UniProt P04637). Kind of test: TOX21_p53_BLA_p4_ratio: Tox21 HCT-116 p53 Agonism Beta-lactamase Assay, Ratio, Phase 4 (AID 2283601). An outline of the steps: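 HCT-116 p53 beta-lactamase reporter cells (4000/well) preincubated 5 h, then compound (217-fold dilution of DMSO stock) for 16 h at 37C. CCF4-AM substrate added 2 h at room temperature; 460/530 nm emission ratio fitted upward versus DMSO.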

Test [9] concerns the target T1, Thyroid hormone receptor alpha (Rattus norvegicus) + Thyroid hormone receptor beta (Rattus norvegicus) (UniProt P18113+P63059). Put plainly: TOX21_TR_LUC_GH3_Antagonist_Followup: Tox21 GH3 Thyroid Hormone Receptor Antagonism Luciferase Follow-Up Assay (AID 2283942). An outline of the steps:
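Antagonist mode: GH3 cells seeded 1,500/well, compounds at 15 concentrations (92 uM to 5nM final) plus T3 at 1.0 nM final, 24 h at 37C. Luciferase read with ONE-Glo after 30 min at room temperature.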

In test [10] the target is THRA (gene 7067) (UniProt P10827). Kind of test: TOX21_TRA_COA_Antagonist_Followup_ratio: Tox21 Thyroid Hormone Receptor alpha Antagonism through Coactivator Recruitment Follow-Up Assay, Ratio (AID 2283953). An outline of the steps: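 This follow-up to the GH3 luciferase screen checks specificity in a cell-free format. It measures SRC-2 coactivator peptide binding to TRα LBD by TR-FRET and scores loss of ratio signal relative to DMSO.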
Chain of THRA (gene 7067) (P10827 whole entry, looked up, the tested form may be a part): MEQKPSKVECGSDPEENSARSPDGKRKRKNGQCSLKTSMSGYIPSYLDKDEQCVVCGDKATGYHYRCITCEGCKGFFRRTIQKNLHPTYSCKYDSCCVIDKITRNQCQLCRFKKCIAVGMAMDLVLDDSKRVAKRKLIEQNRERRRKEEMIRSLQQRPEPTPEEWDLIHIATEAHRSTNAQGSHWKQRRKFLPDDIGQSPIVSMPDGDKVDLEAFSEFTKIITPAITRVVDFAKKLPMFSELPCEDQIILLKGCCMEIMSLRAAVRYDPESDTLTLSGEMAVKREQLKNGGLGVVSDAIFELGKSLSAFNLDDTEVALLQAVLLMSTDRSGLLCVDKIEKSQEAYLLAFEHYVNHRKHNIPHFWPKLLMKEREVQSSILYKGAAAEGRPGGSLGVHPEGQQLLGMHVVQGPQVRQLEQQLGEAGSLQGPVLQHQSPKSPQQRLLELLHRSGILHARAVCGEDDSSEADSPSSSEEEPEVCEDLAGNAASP

Test [11] concerns the target THRB (gene 7068) (UniProt P10828). Put plainly: TOX21_TRB_BLA_Antagonist_Followup_ratio: Tox21 Thyroid Hormone Receptor beta Antagonism Beta-lactamase (BLA) Follow-Up Assay, Ratio (AID 2283958). Summed up:
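In this antagonist-mode follow-up, a stably integrated GAL4-TRβ LBD fusion drives a UAS-beta-lactamase reporter in HEK293T cells. Loss of ratio signal relative to DMSO after 18 h treatment indicates activity; parallel CellTiter-Glo flags cytotoxicity.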

Test [12] in a line: TOX21_TRB_BLA_Antagonist_Followup_viability: Viability Assessment in the Tox21 Thyroid Hormone Receptor beta Antagonism Beta-lactamase (BLA) Follow-Up Assay (AID 2283961). An outline of the steps: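 HEK293T cells with GAL4-human TRβ LBD and UAS-bla reporter, 3,000 cells/well in 2% charcoal-stripped FBS medium; 11-point concentrations in triplicate, 18 h at 37C. Viability from ATP by CellTiter-Glo luminescence, 30 min RT, same plates.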

Test [13] has as its target THRB (gene 7068) (UniProt P10828). Kind of test: TOX21_TRB_COA_Antagonist_Followup_ratio: Tox21 Thyroid Hormone Receptor beta Antagonism through Coactivator Recruitment Follow-Up Assay, Ratio (AID 2283967). An outline of the steps:
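Cell-free TR-FRET: GST-TRb LBD (5.0 nM) with fluorescein-SRC-2 peptide (200 nM) and Tb anti-GST antibody (2 nM), 0.10% BSA. 520:495 nm emission ratio normalized to DMSO (0%) and T3 (100%).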

Test [14] can be described thus: TOX21_TR_RXR_BLA_Antagonist_Followup_viability: Viability Assessment in the Tox21 Thyroid Hormone Receptor beta Retinoid X Receptor alpha (RXRa) Antagonism Beta-lactamase (BLA) Follow-Up Assay (AID 2283979). Summed up: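 RXRa-bla HEK293T cells (2,500/well, phenol red-free DMEM, 2% charcoal-stripped FBS) were attached 5 h, then exposed to compounds at 11 concentrations in triplicate for 16 h at 37C. Viability measured by CellTiter-Glo ATP luminescence, bidirectional fitting versus DMSO.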

Test [15] has as its target T1, Thyroid hormone receptor alpha (Rattus norvegicus) + Thyroid hormone receptor beta (Rattus norvegicus). Kind of test: TOX21_TR_LUC_GH3_Agonist_Followup: Tox21 GH3 Thyroid Hormone Receptor Agonism Luciferase Follow-Up Assay (AID 2283939). Summed up:
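Rat GH3 cells (1,500/well) in serum-free assay medium, treated with 15-point series, 92 uM to 5 nM final, for 24 h at 37C. Luciferase via ONE-Glo luminescence; gain of signal fitted against DMSO, T3 positive control.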

Test [16] has as its target THRA (gene 7067) (UniProt P10827). Put plainly: TOX21_TRA_COA_Agonist_Followup_ratio: Tox21 Thyroid Hormone Receptor alpha Agonism through Coactivator Recruitment Follow-Up Assay, Ratio (AID 2283948; active = hit-call score of the fitted dose curve at least 0.9, where 1 is the maximum; inactive = score below 0.9). An outline of the steps: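 Cell-free TR-FRET: GST-tagged TRα LBD (2.5 nM) with 0.10% BSA and compound, then fluorescein-SRC-2 peptide (200 nM) and Tb-anti-GST antibody (2 nM). Readout 520:495 nm ratio (ex 340 nm), normalized to DMSO (0%) and T3 (100%).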

Test [17] has as its target THRB (gene 7068) (UniProt P10828). Kind of test: TOX21_TRB_BLA_Agonist_Followup_ratio: Tox21 Thyroid Hormone Receptor beta Agonism Beta-lactamase (BLA) Follow-Up Assay, Ratio (AID 2283954). Summed up:
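Human TRβ LBD–GAL4 DBD fusion in GeneBLAzer UAS-bla HEK293T cells; 11 concentrations in triplicate, 18 h at 37°C/5% CO2, T3 as agonist control. CCF4-AM substrate 2 h at room temperature; 460:530 nm ratio fitted for gain of signal versus DMSO.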

For test [18] the target is unchanged. Kind of test: TOX21_TRB_COA_Agonist_Followup_ratio: Tox21 Thyroid Hormone Receptor beta Agonism through Coactivator Recruitment Follow-Up Assay, Ratio (AID 2283963; active = hit-call score of the fitted dose curve at least 0.9, where 1 is the maximum; inactive = score below 0.9). An outline of the steps: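 Cell-free TR-FRET coactivator recruitment: GST-tagged TRβ LBD (5.0 nM) with 0.10% BSA incubated with compound, then fluorescein-SRC-2 peptide (200 nM) and Tb-anti-GST antibody (2 nM) added. 520:495 nm ratio normalized to DMSO (0%) and T3 (100%).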

In test [19] the target is Retinoic acid receptor RXR-alpha (Homo sapiens) (UniProt P19793). Kind of test: TOX21_TR_RXR_BLA_Agonist_Followup_ratio: Tox21 Thyroid Hormone Receptor beta Retinoid X Receptor alpha (RXRa) Agonism Beta-lactamase (BLA) Follow-Up Assay, Ratio (AID 2283968). An outline of the steps: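 This follow-up tests whether responses seen in the TR GH3 luciferase agonist screen are specific, using a GAL4-driven beta-lactamase reporter for RXRa in HEK293T cells. Compound exposure lasts 16 h; signal is the cleaved/uncleaved substrate ratio.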
Chain of Retinoic acid receptor RXR-alpha (Homo sapiens) (P19793 whole entry, looked up, the tested form may be a part): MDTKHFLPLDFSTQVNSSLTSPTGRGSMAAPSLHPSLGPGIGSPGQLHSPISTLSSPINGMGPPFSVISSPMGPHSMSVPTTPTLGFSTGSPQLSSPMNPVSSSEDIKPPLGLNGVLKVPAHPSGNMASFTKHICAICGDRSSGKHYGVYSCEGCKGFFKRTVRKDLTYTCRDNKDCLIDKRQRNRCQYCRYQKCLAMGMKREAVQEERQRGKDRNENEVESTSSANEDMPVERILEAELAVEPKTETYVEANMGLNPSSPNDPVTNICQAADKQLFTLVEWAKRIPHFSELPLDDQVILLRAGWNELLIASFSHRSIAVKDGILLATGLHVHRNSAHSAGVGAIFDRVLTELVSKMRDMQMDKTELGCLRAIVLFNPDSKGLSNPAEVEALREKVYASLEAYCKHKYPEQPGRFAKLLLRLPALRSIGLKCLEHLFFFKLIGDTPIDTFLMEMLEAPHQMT

Test [20] in a line: TOX21_TR_RXR_BLA_Agonist_Followup_viability: Viability Assessment in the Tox21 Thyroid Hormone Receptor beta Retinoid X Receptor alpha (RXRa) Agonism Beta-lactamase (BLA) Follow-Up Assay (AID 2283970). An outline of the steps:
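In qHTS format, RXRa-bla HEK293T cells (2,500/well) received compound for 16h. ATP content was then measured with CellTiter-Glo, and responses were fitted bidirectionally relative to DMSO controls.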

Chain of Cellular tumor antigen p53 (Homo sapiens) (P04637 whole entry, looked up): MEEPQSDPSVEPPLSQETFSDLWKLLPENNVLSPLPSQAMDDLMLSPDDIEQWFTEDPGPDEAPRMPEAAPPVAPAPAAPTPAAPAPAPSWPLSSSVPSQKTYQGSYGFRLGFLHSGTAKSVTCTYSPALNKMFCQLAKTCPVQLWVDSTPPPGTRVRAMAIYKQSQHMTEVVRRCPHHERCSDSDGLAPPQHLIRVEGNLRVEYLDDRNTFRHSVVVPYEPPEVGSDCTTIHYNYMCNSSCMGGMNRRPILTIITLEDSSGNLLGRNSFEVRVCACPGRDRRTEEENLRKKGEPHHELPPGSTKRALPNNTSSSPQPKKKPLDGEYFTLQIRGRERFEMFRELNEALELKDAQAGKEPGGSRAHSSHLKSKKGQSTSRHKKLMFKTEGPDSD
Chain of THRB (gene 7068) (P10828 whole entry, looked up, the tested form may be a part): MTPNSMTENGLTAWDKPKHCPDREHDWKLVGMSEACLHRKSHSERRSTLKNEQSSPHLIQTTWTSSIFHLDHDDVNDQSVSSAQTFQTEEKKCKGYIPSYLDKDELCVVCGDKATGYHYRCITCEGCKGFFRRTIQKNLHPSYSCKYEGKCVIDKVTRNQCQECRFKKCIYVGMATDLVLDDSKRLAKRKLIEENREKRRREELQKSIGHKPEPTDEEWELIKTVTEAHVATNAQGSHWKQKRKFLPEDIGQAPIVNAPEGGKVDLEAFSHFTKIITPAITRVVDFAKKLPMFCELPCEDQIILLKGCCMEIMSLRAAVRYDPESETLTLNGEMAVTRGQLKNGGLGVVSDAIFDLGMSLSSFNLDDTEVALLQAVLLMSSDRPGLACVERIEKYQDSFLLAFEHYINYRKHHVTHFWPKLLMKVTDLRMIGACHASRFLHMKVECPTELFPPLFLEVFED
T1 sequence (P63059 whole entry, looked up): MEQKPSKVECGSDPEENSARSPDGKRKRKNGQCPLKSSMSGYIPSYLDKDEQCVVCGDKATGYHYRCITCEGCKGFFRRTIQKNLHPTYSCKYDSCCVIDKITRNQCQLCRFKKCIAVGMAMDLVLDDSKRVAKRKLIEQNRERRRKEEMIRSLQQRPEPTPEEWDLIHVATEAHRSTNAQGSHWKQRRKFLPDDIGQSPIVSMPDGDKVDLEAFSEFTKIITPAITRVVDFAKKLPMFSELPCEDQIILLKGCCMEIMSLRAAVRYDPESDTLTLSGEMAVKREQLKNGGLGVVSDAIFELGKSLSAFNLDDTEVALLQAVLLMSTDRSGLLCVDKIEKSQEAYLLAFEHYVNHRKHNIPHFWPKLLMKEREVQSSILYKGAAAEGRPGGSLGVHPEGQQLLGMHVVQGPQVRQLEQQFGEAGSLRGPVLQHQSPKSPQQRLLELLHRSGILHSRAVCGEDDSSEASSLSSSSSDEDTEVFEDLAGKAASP
T1 sequence (P18113 whole entry, looked up): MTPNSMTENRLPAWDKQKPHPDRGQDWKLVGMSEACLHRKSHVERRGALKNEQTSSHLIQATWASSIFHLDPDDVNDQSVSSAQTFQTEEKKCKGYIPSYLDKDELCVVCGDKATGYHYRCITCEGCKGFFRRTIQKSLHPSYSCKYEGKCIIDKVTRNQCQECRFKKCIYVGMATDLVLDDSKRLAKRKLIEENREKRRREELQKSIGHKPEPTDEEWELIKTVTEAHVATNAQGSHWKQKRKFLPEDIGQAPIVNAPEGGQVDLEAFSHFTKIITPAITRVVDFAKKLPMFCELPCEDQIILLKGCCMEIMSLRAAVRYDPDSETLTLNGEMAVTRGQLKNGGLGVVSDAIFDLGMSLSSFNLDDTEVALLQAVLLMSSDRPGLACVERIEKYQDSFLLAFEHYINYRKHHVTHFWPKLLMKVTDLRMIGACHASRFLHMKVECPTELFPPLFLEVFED

Turning to `O=c1[nH]c(=O)n([C@H]2C[C@H](O)[C@@H](CO)O2)cc1F`, the compound was called inactive (in [1]; in test [2]; in test [9]; in the test with THRA (gene 7067) [10]; with THRB (gene 7068) [11]; in [12]). Moreover, the result (with THRB (gene 7068) [13]; in test [14]) was inactive. For the same compound, the AC50 in test [3] was 0.6 µM (active); in test [4], 1.45 µM (active); in [5], 1.53 µM (active); in test [6] it was 1.8 µM (active); in test [7] it was 0.595 µM (active); in test [8] it was 6.7 µM (active).
For the compound `CC1(C)N=C(N)N=C(N)N1c1ccc(Cl)cc1`, the half-maximal activity concentration (AC50) in test [1] was 6.72 µM (active); in test [2], 28.2 µM (active); in [3] it was 13.9 µM (active); in test [5], 6.46 µM (active); in test [7], 7.84 µM (active); in test [12], 32.1 µM (active). The outcome (in [4]; in test [6]; in [8]; in test [9]; in the test with THRA (gene 7067) [10]; in the test with THRB (gene 7068) [11]) was inactive. In addition, the result (in the test with THRB (gene 7068) [13]; in test [14]) was inactive.
Turning to `CCCCC(CC)COCCCN` (stereo not given), the call in [1], in test [2], in test [3], in [4], in test [5] and in test [6] was inactive. For the same compound, the call in test [7] and in test [8] was inactive.
For the compound `Cc1cc(-n2c(=O)[nH]c(=O)n(C)c2=O)ccc1Oc1ccc(S(=O)(=O)C(F)(F)F)cc1`, the result in test [1], in test [2], in test [3], in [4], in [5] and in test [6] was inactive. Further, the call (in test [7]; in test [8]; in test [15]; with THRA (gene 7067) [16]; with THRB (gene 7068) [17]; with THRB (gene 7068) [18]) was inactive. In addition, the result in [19] and in test [20] was inactive.
